SARS 3CLpro inh: SARS-CoV 3CLpro protease inhibition | P0C6X7 | recombinant SARS-CoV 3CLpro, quenched FRET peptide cleavage | inhibition, % at 6 µM | actives 0.14% (n = 290,000) | AID 1706; in the data active = inhibition above about 12%
BH1578 lux ind: inducers of Vibrio cholerae quorum light production without autoinducers | V. cholerae BH1578 lux reporter, luminescence, 6 h | activation, % at 18.7 µM | actives 0.16% (n = 350,000); in the data active = activation mostly above about 9.7%, no sharp cut-off
GDH-TPI counter: GDH-TPI coupled enzyme inhibition counter-screen; inhibition, % at 4.8 µM; AID 588335; actives 1.2% (n = 360,000); GDH-TPI coupled enzyme counterscreen, NADH absorbance; in the data active = inhibition above about 30%
PrPC surface inh: reduces human prion protein on the cell surface. P04156. cell surface PrPC, TR-FRET read-out. inhibition, % at 13.8 µM. actives 0.43% (n = 370,000); in the data active = inhibition above about 24%
FBA Mtb inh: inhibitors of M. tuberculosis fructose-bisphosphate aldolase; AID 588726; P9WQA3; actives 2.3% (n = 360,000); purified M. tuberculosis FBA, fluorescence read-out; inhibition, % at 1 µM; in the data active = inhibition above about 27%
Target sequence (P9WQA3 whole entry, looked up): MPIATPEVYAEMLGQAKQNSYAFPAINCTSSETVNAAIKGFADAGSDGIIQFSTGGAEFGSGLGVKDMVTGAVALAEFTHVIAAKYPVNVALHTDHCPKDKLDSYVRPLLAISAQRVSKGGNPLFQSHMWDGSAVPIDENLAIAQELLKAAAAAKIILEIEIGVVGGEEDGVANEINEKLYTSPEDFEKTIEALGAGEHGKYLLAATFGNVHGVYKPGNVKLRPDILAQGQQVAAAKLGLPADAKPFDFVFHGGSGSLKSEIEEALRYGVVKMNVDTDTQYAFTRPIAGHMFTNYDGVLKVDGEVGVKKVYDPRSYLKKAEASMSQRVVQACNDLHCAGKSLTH
Each line names hits and unclear results; the compound was inactive in the other large screens; ! = repeats disagree. Sampled rows, rich in hits. Any-hit rate of the full collection: about 3.9%.

CC1(C)CC(=O)C2=C(C1)Nc1ccccc1NC2c1nc2ccccc2[nH]1 (stereo not drawn)	GDH-TPI counter 32.2
Cc1ccc(-c2nc3ccccc3n2C)o1	none
O=C(Nc1cc(Cl)cc(Cl)c1)c1coc(=O)c(Br)c1	GDH-TPI counter 32.4, FBA Mtb inh 136.5
O=[N+]([O-])c1cc(-n2cnnn2)c(O)c([N+](=O)[O-])c1	GDH-TPI counter 31.1
NC(=O)C1C(=O)c2ccccc2C1(C[N+](=O)[O-])c1ccccc1 (stereo not drawn)	none (no result: SARS 3CLpro inh)
O=C(/C=C/c1ccccc1)c1ccc2c(c1)OCO2	GDH-TPI counter 40.1
COc1ccc(CCNC(=O)c2cc3c(=O)n4ccccc4nc3n(C3CCCCC3)c2=N)cc1OC	none
S=c1ncc2[nH]c(=S)[nH]c2[nH]1	GDH-TPI counter 36 (no result: SARS 3CLpro inh, PrPC surface inh)
CCN(CC)c1ccc(C=Nc2cc(C)ccc2C)c(O)c1	GDH-TPI counter 38.0
COc1ccc(CNC(=O)CN(Cc2ccc(F)cc2)C(=O)c2csnn2)cc1	none
O=C(c1cc2cc3ccc(Cl)cc3nc2o1)N1CCC2(CC1)OCCO2	GDH-TPI counter 39
C=CCNC(=O)c1c(N)n(-c2cccc(S(N)(=O)=O)c2)c2nc3ccccc3nc12	FBA Mtb inh 116
Cc1cccc(-c2cccc3c4c([nH]c23)[C@@H]2C[C@H](N(C)C(=O)NC3CCCCC3)[C@H]([C@H](C)O)CN2CC4)c1	none (no result: SARS 3CLpro inh, BH1578 lux ind, GDH-TPI counter, FBA Mtb inh)
COc1ccc(OC)c(-c2nnc3n2N=C(c2ccc(OC)c(OC)c2)CS3)c1	GDH-TPI counter 34 (no result: SARS 3CLpro inh)
O=C(NCCCN1CCCC1=O)c1c(O)nc2sccn2c1=O	none (no result: SARS 3CLpro inh)
CSc1ccc(CN2CCC(C)(Oc3ccc(F)cc3)C2)cc1 (stereo not drawn)	none (no result: SARS 3CLpro inh)
CSCC[C@H](NC(=O)OC(C)(C)C)C(=O)N/N=C/c1cccc2cccnc12	none
CCOC(=O)c1c(-c2ccc(OC)cc2)oc2ccc(OC(=O)N(C)C)cc12	FBA Mtb inh active
Nc1nonc1-n1nnc(C(=O)N/N=C/c2ccc(F)cc2)c1-c1ccc2c(c1)OCO2	none
Cc1c(OCc2nn[nH]n2)ccc2c(-c3ccccc3)cc(=O)oc12	none
CC(C)=CCOc1c2ccoc2cc2oc(=O)ccc12	none
Oc1c(C(Nc2nc3ccccc3s2)c2ccco2)ccc2cccnc12 (stereo not drawn)	PrPC surface inh 24.8
Cc1ccsc1/C=N/NC(=O)c1nnn(-c2nonc2N)c1C(C)C	GDH-TPI counter 34
COc1cccc2[nH]c3c(N4CCC5(CC4)OCCO5)ncnc3c12	FBA Mtb inh 149.0
C[C@H](O)[C@@H]1CN2CCc3ccc(N4CCOCC4)cc3[C@@H]2C[C@@H]1N(C)C(=O)c1cccc(Cl)c1	none (no result: SARS 3CLpro inh, BH1578 lux ind, GDH-TPI counter, FBA Mtb inh)
COc1ccc(CNC(=O)c2c(C)cc(=O)oc2C)cc1	none
C=CC[C@@H](CC(=O)N[C@H](CO)Cc1ccccc1)C(=O)N[C@@H](COC(=O)[C@@H](CC=C)CC(=O)OC(C)(C)C)Cc1ccccc1	none (no result: SARS 3CLpro inh)
CCOc1ccc(CNC(=S)N/N=C/c2ccc(OC)c(OC)c2)cc1	GDH-TPI counter 42
COc1ccc(N(CCC(=O)O)S(=O)(=O)c2ccc(C)cc2C)cc1	none
COc1cccc(N=c2oc3cc(O)ccc3cc2C(=O)NCC2CCCO2)c1 (stereo not drawn)	FBA Mtb inh active
CCC1=NN2C(=N)/C(=C\c3cccn3-c3c(C)cccc3C)C(=O)N=C2S1	GDH-TPI counter 44
CC(C)Cc1nc(N2CCCCC2)c(C#N)c2c1CCC2	none
CCN(CC)c1ccc2c(O)cc(=O)oc2c1	none
COc1cc(NC(=O)CSc2nnc(-c3ccncc3)o2)cc(OC)c1OC	none
COC(=O)c1ccc(CC(=O)c2ccc(O)cc2O)o1	GDH-TPI counter 33 (no result: PrPC surface inh)
COc1ccc(/C=C(/NC(=O)c2ccccc2)C(=O)N/N=C/c2cccs2)cc1OC	GDH-TPI counter 69.3
O=C(CN1CCN(c2nc(-c3ccccc3)cs2)CC1)NNC(=O)c1ccco1	none
CCOC(=O)CNC(=O)N(CCOC)CC1CCCN(C2Cc3ccccc3C2)C1 (stereo not drawn)	FBA Mtb inh active
C/C(=N\Nc1ccccn1)c1ccc(Br)s1	GDH-TPI counter 37.9 (no result: SARS 3CLpro inh)
O=S(=O)(Nc1ncccn1)c1ccc(Nc2ncnc3ccccc23)cc1	GDH-TPI counter 49.2
COc1ccc(O)c(C(=O)CC(=O)c2cccnc2)c1	FBA Mtb inh 115 (no result: SARS 3CLpro inh)
O=C(N/N=C/c1ccc(N2CCOCC2)cc1)c1ccc(NS(=O)(=O)c2cccs2)cc1	GDH-TPI counter 35
COc1c2c(c(OC)c3ccccc13)[C@@]1(OC2)O[C@H](CCO)C[C@H](O)[C@H]1O	none (no result: SARS 3CLpro inh)
CN(C)Cc1c(O)ccc2c3c(c(=O)oc12)CCCCC3	FBA Mtb inh active

Source: PubChem BioAssay
